According to the supplement of paper PMC10849652:
Targets with a hit are over-represented here; the source holds about 7,900 in all. About 0.6% of all pairs of compound and target were hits.

Tests used:
Assay in all cases: log2 fold change, soluble protein after heating vs DMSO (PISA); higher = thermal stabilisation; K562 cells, 10 uM, 30 min; active = over 0.2 and 3.5 SD of the protein, either way, in both replicates (recomputed)
[1] = compound: NC(=O)Nc1cc(-c2cccc(F)c2)sc1C(=O)N[C@H]1CCCNC1
In short: (§1)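 Quantification of soluble protein used TMTpro 16plex LC-MS/MS, with channel sums equalised. Samples were the supernatant after 21,000xg for 90 min of pooled aliquots from K562 cells (2×10^6 cells/mL) treated with 10 μM compound for 30 min, heated for 3 min over 48°C-58°C, and extracted in PBS with 0.5% NP-40 at 4°C. Values, from duplicates, describe thermal stability against control samples on a log2 fold-change scale.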

[2] = compound: NC(=O)c1cnc(N[C@@H]2CCCC[C@@H]2N)nc1Nc1cccc(-n2nccn2)c1
In short: as §1

[3] = compound: NC1(c2ccc(-c3nc4ccn5c(=O)[nH]nc5c4cc3-c3ccccc3)cc2)CCC1
In short: as §1

[4] = compound: NCC(=O)Nc1ccc(-n2nc(C(F)(F)F)cc2-c2ccc3c(ccc4ccccc43)c2)cc1
In short: as §1

entinostat = compound: Nc1ccccc1NC(=O)c1ccc(CNC(=O)OCc2cccnc2)cc1 [entinostat]
In short: as §1

vorinostat = compound: O=C(CCCCCCC(=O)Nc1ccccc1)NO [vorinostat]
In short: as §1

citarinostat = compound: O=C(CCCCCCNC(=O)c1cnc(N(c2ccccc2)c2ccccc2Cl)nc1)NO [citarinostat]
In short: as §1

silmitasertib = compound: O=C(O)c1ccc2c(c1)nc(Nc1cccc(Cl)c1)c1ccncc12 [silmitasertib]
In short: as §1

[5] = compound: c1cc(OCCN2CCCCC2)cc(-c2n[nH]c3ccc(-c4nnc[nH]4)cc23)c1
In short: as §1

[6] = compound: O=C1NC(=O)C(c2cnc3ccccn23)=C1c1cn2c3c(cc(F)cc13)CN(C(=O)N1CCCCC1)CC2
In short: as §1

Measured: log2 fold change

DHRS13 (UniProt Q6UX07)
Chain of UniProt Q6UX07 (Q6UX07 whole entry, looked up): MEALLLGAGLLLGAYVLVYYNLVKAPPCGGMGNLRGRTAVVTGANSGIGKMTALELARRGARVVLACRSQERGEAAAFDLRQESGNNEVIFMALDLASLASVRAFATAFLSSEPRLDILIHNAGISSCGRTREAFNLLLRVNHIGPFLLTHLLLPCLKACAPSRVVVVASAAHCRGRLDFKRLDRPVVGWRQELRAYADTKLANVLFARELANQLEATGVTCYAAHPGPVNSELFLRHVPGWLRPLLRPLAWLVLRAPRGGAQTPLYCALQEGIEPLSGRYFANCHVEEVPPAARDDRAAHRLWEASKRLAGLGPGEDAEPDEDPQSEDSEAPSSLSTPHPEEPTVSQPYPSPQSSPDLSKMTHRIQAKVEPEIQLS
inactive: [1] 0.182 | [2] -0.012 | [3] 0.102 | [4] 0.156 | entinostat 0.043 | vorinostat -0.013 | citarinostat 0.1 | silmitasertib 0.087 | [5] -0.06

DCTPP1 (UniProt Q9H773)
Chain of UniProt Q9H773 (Q9H773 whole entry, looked up): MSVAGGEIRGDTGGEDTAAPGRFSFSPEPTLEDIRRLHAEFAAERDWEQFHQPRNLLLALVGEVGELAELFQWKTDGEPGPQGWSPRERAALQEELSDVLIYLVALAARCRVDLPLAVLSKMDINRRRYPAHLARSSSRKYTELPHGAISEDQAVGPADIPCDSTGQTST
inactive: [1] -0.051 | [2] 0.117 | [3] -0.014 | [4] 0.028 | entinostat 0.062 | vorinostat -0.093 | citarinostat 0.005 | silmitasertib -0.003 | [6] -0.001 | [5] 0.008

EZH2 isoform 2 (UniProt Q15910)
Chain of UniProt Q15910 (Q15910 whole entry, looked up): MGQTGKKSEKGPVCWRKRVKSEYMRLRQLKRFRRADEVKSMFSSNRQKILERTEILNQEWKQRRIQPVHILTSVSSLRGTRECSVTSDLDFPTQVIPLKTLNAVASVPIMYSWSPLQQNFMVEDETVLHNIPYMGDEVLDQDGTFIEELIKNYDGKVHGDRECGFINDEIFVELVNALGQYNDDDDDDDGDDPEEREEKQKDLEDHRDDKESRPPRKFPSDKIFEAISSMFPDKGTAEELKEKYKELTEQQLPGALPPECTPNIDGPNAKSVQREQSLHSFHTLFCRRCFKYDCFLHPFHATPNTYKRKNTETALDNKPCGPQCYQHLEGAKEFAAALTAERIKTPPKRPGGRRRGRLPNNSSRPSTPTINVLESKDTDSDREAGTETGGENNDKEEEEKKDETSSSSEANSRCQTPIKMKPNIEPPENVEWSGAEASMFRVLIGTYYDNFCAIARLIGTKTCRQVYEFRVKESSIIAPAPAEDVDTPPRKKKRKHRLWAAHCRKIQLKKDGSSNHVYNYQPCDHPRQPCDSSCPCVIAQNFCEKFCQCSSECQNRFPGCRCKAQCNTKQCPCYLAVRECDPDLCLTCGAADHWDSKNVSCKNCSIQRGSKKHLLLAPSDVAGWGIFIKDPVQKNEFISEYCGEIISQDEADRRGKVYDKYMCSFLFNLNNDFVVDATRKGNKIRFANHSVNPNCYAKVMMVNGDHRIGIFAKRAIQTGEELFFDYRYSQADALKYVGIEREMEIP
inactive: [1] 0.316 | [2] -0.004 | [3] 0.342 | [4] 0.33 | entinostat -0.039 | silmitasertib 0.046 | [6] -0.118

DCAF13 (UniProt Q9NV06)
Chain of UniProt Q9NV06 (Q9NV06 whole entry, looked up): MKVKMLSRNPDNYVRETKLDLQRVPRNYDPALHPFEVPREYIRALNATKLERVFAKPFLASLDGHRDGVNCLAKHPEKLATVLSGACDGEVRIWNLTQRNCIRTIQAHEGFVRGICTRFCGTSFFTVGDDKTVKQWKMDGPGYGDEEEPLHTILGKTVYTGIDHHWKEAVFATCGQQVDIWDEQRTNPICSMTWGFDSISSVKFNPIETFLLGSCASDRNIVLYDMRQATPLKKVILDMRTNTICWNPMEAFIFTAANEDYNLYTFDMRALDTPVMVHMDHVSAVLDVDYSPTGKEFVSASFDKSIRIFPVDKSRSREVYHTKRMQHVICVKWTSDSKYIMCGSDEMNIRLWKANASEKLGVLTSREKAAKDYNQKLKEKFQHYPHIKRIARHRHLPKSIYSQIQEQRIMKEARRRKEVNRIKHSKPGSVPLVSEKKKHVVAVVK
inactive: [1] -0.004 | [2] 0.049 | [3] 0.196 | [4] 0.077 | entinostat -0.058 | vorinostat 0.004 | citarinostat -0.044 | silmitasertib 0.108 | [6] 0.054 | [5] -0.077

DOHH (UniProt Q9BU89)
Chain of UniProt Q9BU89 (Q9BU89 whole entry, looked up): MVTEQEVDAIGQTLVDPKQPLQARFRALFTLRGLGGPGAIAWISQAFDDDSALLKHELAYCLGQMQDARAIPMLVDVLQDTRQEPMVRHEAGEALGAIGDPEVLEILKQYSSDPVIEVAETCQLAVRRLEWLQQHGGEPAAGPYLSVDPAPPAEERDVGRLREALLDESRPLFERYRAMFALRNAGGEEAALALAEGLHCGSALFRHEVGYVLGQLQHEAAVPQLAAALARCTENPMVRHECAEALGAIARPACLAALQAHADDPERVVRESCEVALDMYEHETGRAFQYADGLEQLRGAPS
inactive: [1] 0.043 | [2] 0.056 | [3] 0.278 | [4] 0.009 | entinostat -0.106 | vorinostat -0.04 | citarinostat 0.017 | silmitasertib 0.047 | [6] 0.153 | [5] 0.283

EED, A0A5F9ZI63
inactive: [1] 0.03 | [2] 0.053 | [3] 0.037 | [4] -0.029 | entinostat -0.039 | vorinostat 0.021 | citarinostat 0.098 | silmitasertib 0.078 | [6] 0.065 | [5] -0.078

EIF4E2 (UniProt O60573)
Chain of UniProt O60573 (O60573 whole entry, looked up): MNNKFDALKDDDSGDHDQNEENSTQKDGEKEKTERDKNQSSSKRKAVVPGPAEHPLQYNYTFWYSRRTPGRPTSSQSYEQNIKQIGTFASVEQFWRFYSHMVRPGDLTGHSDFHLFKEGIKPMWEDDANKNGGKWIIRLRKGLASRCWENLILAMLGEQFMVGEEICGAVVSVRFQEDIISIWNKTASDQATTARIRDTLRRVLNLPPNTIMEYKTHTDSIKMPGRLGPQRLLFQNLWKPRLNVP
inactive: [1] 0.054 | [2] -0.015 | [3] 0.085 | [4] -0.048 | entinostat 0.075 | citarinostat 0.245 | silmitasertib 0.019 | [6] 0.003 | [5] 0.079
